Screens as filed in PubChem.
LANA-H2A inh: blockers of LANA interaction with H2A/H2B – biochemical, FP readout, HTS, primary screen | cell-free LANA-H2A/H2B peptide, fluorescence polarization | inhibition, % (concentration not given with the values) | 0.6% of 320,000 active | AID 2629, 2010; in the data active = inhibition mostly above about 10%, no sharp cut-off; inactive = mostly below about 6.7%
RTF Ca sens inh: cardiac RTF calcium sensitivity inhibitors, primary screen, biochemical, IANBD-TnC fluorescence, EC70 calcium. Troponin I, cardiac muscle (Homo sapiens) + Troponin T, cardiac muscle (Homo sapiens) + …. IANBD-labeled cardiac RTF, Ca2+ fluorescence. inhibition, % at 7.15 µM. 0.12% of 340,000 active;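 active = inhibition above the mean inhibition of all tested compounds plus 3 SD, cut at about 17% in these data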;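 note: assay run at fixed EC70 calcium of 1.6 mM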
LANA DNA inh: inhibitors of KSHV C-LANA binding to DNA, primary screen, biochemical, fluorescence polarization, FAM-LBS DNA, MBP-C-LANA, single point. AID 504423, 2011. inhibition, % at 9 µM. 0.078% of 340,000 active. Kaposi's sarcoma herpesvirus LANA C-terminal domain (residues 932-1162) DNA binding;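 active = highest replicate inhibition at or above 60% at 9 µM, even if other replicates fall short; inactive = all replicates below 60% inhibition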;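 note: 0% = neutral control wells and 100% = 4 µM acridine orange control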
cardiac RTF act: cardiac RTF calcium sensitivity activators, primary screen, biochemical, IANBD-TnC fluorescence, EC20 calcium; AID 493008, 2010; 0.24% of 340,000 active; activation, % at 7.2 µM; IANBD-labeled TnC RTF fluorescence at EC20 calcium; 0% EC20 calcium, 100% full calcium; Troponin I, cardiac muscle (Homo sapiens) + Troponin T, cardiac muscle (Homo sapiens) + …;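 active = activation above the mean over all tested compounds plus 3 SD, cut at about 30% in these data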;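 note: rise in fluorescence read as greater calcium sensitivity of cardiac thin filaments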
Keap1 Nrf2 FP: Keap1-Nrf2 protein-protein interaction inhibitors, primary screen, biochemical, fluorescence polarization, single point. Kelch-like ECH-associated protein 1 (Homo sapiens), Q14145. Keap1 Kelch-Nrf2 peptide fluorescence polarization, 1536-well. inhibition, % at 9.4 µM. 0.15% of 340,000 active; in the data active = inhibition above about 12%;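 note: human Keap1 Kelch domain with fluorescein labeled Nrf2 9mer peptide probe; 0% = neutral control wells and 100% = peptide positive control; higher means more block of Keap1 binding to Nrf2 peptide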
Target sequence (Q14145 whole entry, looked up, the tested form may be a part): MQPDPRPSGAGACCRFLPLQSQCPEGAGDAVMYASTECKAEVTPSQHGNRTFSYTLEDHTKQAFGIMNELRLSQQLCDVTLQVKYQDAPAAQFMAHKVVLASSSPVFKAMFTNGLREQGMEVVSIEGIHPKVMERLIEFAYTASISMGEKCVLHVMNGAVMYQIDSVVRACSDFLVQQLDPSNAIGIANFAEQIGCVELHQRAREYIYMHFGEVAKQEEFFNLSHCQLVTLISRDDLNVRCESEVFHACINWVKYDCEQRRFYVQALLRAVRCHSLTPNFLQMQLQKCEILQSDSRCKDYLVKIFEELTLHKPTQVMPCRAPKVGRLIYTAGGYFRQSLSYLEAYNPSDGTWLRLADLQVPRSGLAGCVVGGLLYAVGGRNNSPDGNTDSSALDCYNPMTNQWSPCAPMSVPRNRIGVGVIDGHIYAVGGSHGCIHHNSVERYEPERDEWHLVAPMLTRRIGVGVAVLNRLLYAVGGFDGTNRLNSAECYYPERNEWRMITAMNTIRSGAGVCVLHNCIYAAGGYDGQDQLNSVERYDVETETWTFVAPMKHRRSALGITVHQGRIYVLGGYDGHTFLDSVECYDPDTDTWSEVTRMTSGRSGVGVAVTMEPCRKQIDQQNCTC
Keap1 TSA: Keap1 Kelch domain binders by thermal stabilisation, dose response, biophysical, thermal shift, RT-PCR instrument, cherry-pick; delta Tm; stronger effect = higher value; 8% of 400 active; shares compounds with Keap1 Nrf2 FP; max delta Tm, degrees C; in the data active = max delta Tm above about 0.48 degrees C
Sypro dye melt: Sypro Orange dye melt without protein, dose response, artefact control for Keap1-Nrf2 interaction inhibitor project, biochemical, thermal shift counterscreen, cherry-pick; Sypro Orange dye-only thermal melt, no protein, delta Tm; top dose 26 µM; shares compounds with Keap1 Nrf2 FP; delta Tm, degrees C (no concentration beside the values); AID 651858, 2012; 140 tested, under 10 active;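 active = at highest dose tested, delta Tm positive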
An asterisk follows results filed as active; i = inactive; x = no result given; + = active, no number. Sampled rows, rich in hits. Any-hit rate of the full collection: about 1%.

SMILES	LANA-H2A inh	RTF Ca sens inh	LANA DNA inh	cardiac RTF act	Keap1 Nrf2 FP	Keap1 TSA	others
CCSc1ncc(Cl)c(C(=O)Nc2ccccc2OC)n1	2	-4	5	-6	23*	-0.2
Cc1ccc(-c2nc3sc(C#N)c(N)n3c(=O)c2C#N)cc1	-5	-43	4	29	14*	-0.05
Cc1cc(C)c(C)c(S(=O)(=O)Nc2cccc(S(=O)(=O)Nc3ccccc3C(=O)O)c2)c1C	-4	5	0	-7	14*	0.58*
C[C@H]1c2cccc(O)c2C(O)=C2C(=O)C3(O)C(O)=C(C(N)=O)C(=O)[C@@H](N(C)C)[C@@H]3[C@@H](O)[C@@H]21 (stereo not given in full)	-2	-3	0	5	3	x
CC(=O)c1ccccc1NC(=O)COC(=O)c1cc[n+]([O-])cc1	2	7	-1	10	8	x
CN1CCN(c2ccccc2/C=N/NC(=O)c2cccnc2)CC1	4	-3	1	-1	1	x
O=c1cc(CN2CCCc3ccccc32)nc2sccn12	11	-51	43	62*	58*	0.01
CCCCN1C(=O)/C(=C2/Sc3ccccc3N2C)S/C1=N\c1ncn[nH]1	9	-4	21	6	41*	-0.07	Sypro dye melt=-28
Cc1nc(NS(=O)(=O)c2ccccc2)sc1NC(=O)OCCN(C)C	2	-18	33	2	27*	-0.05
O=C(N/N=C/c1cccs1)c1cc(-c2ccc3ccccc3c2)n[nH]1	-3	-1	1	-7	0	x
Nc1nc(SCC(=O)Nc2cc(C(F)(F)F)ccc2N2CCOCC2)n[nH]1	-2	-8	0	2	14*	-0.07	Sypro dye melt=-27
CCN(c1ccccc1)S(=O)(=O)c1ccc(Oc2ccccc2)c(N)c1	x	-1	-4	-3	-6	x
Cc1oc2c(cc(NS(=O)(=O)c3ccc(C(C)C)cc3)c3ccccc32)c1C(=O)O	26*	-18	35	22	20*	0.52*
O=C(O/N=C/C1=C(Cl)c2ccccc2CC1)c1ccc(F)cc1	4	2	5	-4	2	x
Cc1ccc(N=C2NC(=O)CS2)cc1	1	-2	1	-11	-1	x
Cc1ccc(S(=O)(=O)N2CCN(C(=O)C3CC3C)CC2)c(C)c1 (stereo not given)	0	-11	-1	-4	3	x
O=C1c2ccccc2-c2onc3ccc(NCc4ccco4)c1c23	111*	i	64	715*	19*	0.37
CCOC(=O)CN1CC(C)(C)N(CC(=O)OCC)CC1(C)C	x	-4	3	-3	0	x
O=C(Cc1ccc(S(=O)(=O)N2CCOCC2)s1)Nc1nc2c(s1)CCCC2	-1	-2	18	13	18*	0.08
O=C(Nc1ccccc1C(=O)N1CCCCCC1)c1ccc(F)cc1	-1	-3	21	-4	35*	-0.16	Sypro dye melt=-27
COc1ccc(OC)c(Nc2ncnc3sccc23)c1	-4	-9	-1	2	9	x
COc1ccccc1NS(=O)(=O)c1cccc(C(=O)N2CC(C)OC(C)C2)c1 (stereo not given)	-2	-15	1	2	-4	x
CC1(C)CC(=O)C2=C(C1)OC(N)=C(C#N)C2c1ccccc1[N+](=O)[O-] (stereo not given)	11	-16	20	14	25*	-0.11
CCCN1C=CC(=C/C=C(\C#N)C(=O)OCC)C=C1	-55	x	x	x	x	x
COc1[nH]c(/N=C/c2ccccc2)c(C#N)c1C#N	44*	-175	102*	106*	78*	-0.04
SMILES	LANA-H2A inh	RTF Ca sens inh	LANA DNA inh	cardiac RTF act	Keap1 Nrf2 FP	Keap1 TSA	others
C/C(=N\NC(=O)c1cc(C)nc2ccccc12)c1ccc([N+](=O)[O-])cc1	4	-11	0	0	0	x
COc1ccc(N(CC(=O)NC2CCCC2)C(=O)c2ccc(C)s2)c(OC)c1	3	-4	-2	0	0	x
CCCN(CCC)S(=O)(=O)c1ccc(C(=O)OCCN2C(=O)c3cccc4c(N5CCOCC5)ccc(c34)C2=O)cc1	x	-29	64	52*	39*	-0.08	Sypro dye melt=-4
COc1cc(C(=O)N2CCN(S(=O)(=O)c3cccc(F)c3)CC2)ccc1OCC(=O)N1CCOCC1	x	-1	-1	-6	5	x
NC(=O)COc1ccc(NC(=O)CC23CC4CC(CC(C4)C2)C3)cc1	-1	-3	1	0	22*	-0.09
Cc1cc2nc3c(=O)n(C4CCCCC4)c(=O)[nH]c3nc2cc1N	x	i	97*	566*	48*	-0.03	Sypro dye melt=-25
COc1cc(C#Cc2c(C=O)n(C)c3ccccc23)cc(OC)c1	-2	-12	12	3	30*	-0.17
Cc1ccc(/C=C2\Oc3c(ccc(O)c3CN3CCN(CCO)CC3)C2=O)cc1	6	-38	17	32*	-13	x
Cc1nnsc1C(=O)N1CCN(c2ccc(F)cc2)CC1	0	5	11	2	14*	-0.15
CC(=O)NC(CC(C)C)C(=O)O (stereo not given)	x	1	0	1	-2	x
CC(C)COc1ccc(C(=O)OCC(=O)N(C)CC(=O)Nc2ccc(F)cc2)cc1	-1	-4	0	-10	-4	x
O=C1c2ccccc2C(=O)c2c1ccc(O)c2O	x	-16	22	9	13*	0.08
O=C(CN1C(=O)NC2(CCCC2)C1=O)NNC(=O)c1ccccc1	2	-9	0	14	-6	x
CCCCC1OC23CCCCC2C(C#N)(C#N)C1(C#N)C(=N)O3 (stereo not given)	6	-32	45	46*	24*	-0.15	Sypro dye melt=-29
CSC1=NSC2=NC(=O)/C(=C\c3ccc(OC(=O)c4ccco4)cc3)C(=N)N12	3	-9	0	-7	-1	x
CCN(CC)c1ccc(C2Nc3cccc4cccc(c34)N2)cc1	0	-4	25	0	26*	-0.02
CCOC(=O)C1CCCN(C(=O)C2c3ccccc3Oc3ccccc32)C1 (stereo not given)	71*	-109	119*	93*	47*	-0.16	Sypro dye melt=-45
Cc1cccc(Nc2ccccc2C(=O)O)c1C	2	6	1	1	-1	x
